In publication PMC5540273 (PLoS ONE, 2017):

What was measured:
Conditions in all cases: concentration: 1 μM, replicates: in singlicate; n = 1
[1] = system: T1, RSK1(Kin.Dom.1-N-terminal)
T1 construct: gene RPS6KA1

[2] = system: T2, RSK1(Kin.Dom.2-C-terminal)
T2 construct: gene RPS6KA1

[3] = system: T3, RSK2(Kin.Dom.1-N-terminal)
T3 construct: gene RPS6KA3

[4] = system: T4, RSK2(Kin.Dom.2-C-terminal)
T4 construct: gene RPS6KA3

[5] = system: T5, RSK3(Kin.Dom.1-N-terminal)
T5 construct: gene RPS6KA2

[6] = system: T6, RSK3(Kin.Dom.2-C-terminal)
T6 construct: gene RPS6KA2

[7] = system: T7, RSK4(Kin.Dom.1-N-terminal)
T7 construct: gene RPS6KA6

[8] = system: T8, RSK4(Kin.Dom.2-C-terminal)
T8 construct: gene RPS6KA6

S6K1 = system: S6K1
SBK1 = system: SBK1
SGK2 = system: SGK2
SGK3 = system: SGK3
SGK = system: SGK
SIK2 = system: SIK2
SIK = system: SIK
SLK = system: SLK
SNARK = system: T9, SNARK
T9 construct: gene NUAK2

SNRK = system: SNRK
SRC = system: SRC
SRMS = system: SRMS
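Note: KINOMEscan kinase panel screen.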

| Structure (SMILES) | %Inh [1] [%] | %Inh [2] [%] | %Inh [3] [%] | %Inh [4] [%] | %Inh [5] [%] | %Inh [6] [%] | %Inh [7] [%] | %Inh [8] [%] | %Inh (S6K1) [%] | %Inh (SBK1) [%] | %Inh (SGK2) [%] | %Inh (SGK3) [%] | %Inh (SGK) [%] | %Inh (SIK2) [%] | %Inh (SIK) [%] | %Inh (SLK) [%] | %Inh (SNARK) [%] | %Inh (SNRK) [%] | %Inh (SRC) [%] | %Inh (SRMS) [%] |
| --- | --- | --- | --- | --- | --- | --- | --- | --- | --- | --- | --- | --- | --- | --- | --- | --- | --- | --- | --- | --- |
| Cc1nc(N(C)[C@H]2CN(C(=O)CC#N)CC[C@H]2C)c2cc[nH]c2n1 | 12 | 0 | 0 | 0 | 12 | 12 | 4 | 4 | 0 | 0 | 7 | 0 | 25 | 0 | 6 | 1 | 1 | 0 | 11 | 2 |
| CCC(=O)c1c(-c2ccccc2)c2cc(Cl)ccc2c(=O)n1Cc1cc(C(=O)NC2CC2)n(C)n1 | 0 | 8 | 0 | 30 | 6 | 0 | 8 | 0 | 7 | 0 | 5 | 10 | 2 | 55 | 1 | 0 | 0 | 0 | 0 | 0 |
| COc1cc2ncn(-c3cc(OCCCc4ccccc4)c(C(N)=O)s3)c2cc1OC [GSK205189] | 2 | 10 | 7 | 2 | 0 | 0 | 12 | 18 | 0 | 0 | 0 | 0 | 0 | 0 | 2 | 79 | 0 | 0 | 0 | 0 |
| Cn1c(=O)c(F)c(Nc2ccc(I)cc2F)c2c(=O)n(OC[C@H](O)CO)cnc21 | 18 | 12 | 39 | 38 | 11 | 1 | 0 | 6 | 0 | 0 | 3 | 0 | 0 | 0 | 4 | 0 | 0 | 0 | 11 | 0 |
| CCn1c(-c2ccoc2)nc2cnccc21 [SB-733887] | 9 | 4 | 0 | 0 | 0 | 0 | 0 | 0 | 18 | 0 | 5 | 4 | 12 | 0 | 0 | 25 | 0 | 0 | 0 | 0 |
| COC(=O)c1c(-c2ccccc2)c2cc(C)ccc2c(=O)n1Cc1ccccc1 | 0 | 20 | 0 | 0 | 15 | 15 | 0 | 22 | 0 | 0 | 0 | 0 | 0 | 0 | 3 | 0 | 0 | 0 | 0 | 0 |
| C[C@@H]1CC[C@H](C(=O)NC2CCCCC2)CN1c1cc(-c2ccc3c(N)n[nH]c3c2)nc(N)n1 [GSK2291363] | 31 | 6 | 32 | 28 | 23 | 6 | 11 | 26 | 8 | 14 | 0 | 13 | 0 | 3 | 29 | 20 | 31 | 0 | 3 | 11 |
| COc1cccc(-n2cnc3c(N)ncnc32)c1 [SKF-97416] | 8 | 13 | 39 | 34 | 0 | 8 | 40 | 7 | 1 | 29 | 8 | 0 | 44 | 0 | 0 | 2 | 5 | 20 | 13 | 22 |
| CCC(=O)c1c(-c2ccccc2)c2cc(Cl)ccc2c(=O)n1Cc1cc(S(C)(=O)=O)n(CCC(C)(C)O)n1 | 0 | 0 | 9 | 0 | 11 | 5 | 39 | 23 | 0 | 0 | 4 | 0 | 4 | 7 | 11 | 21 | 1 | 27 | 0 | 0 |
| COc1cccc(C2=C(Nc3cccc(C(=O)O)c3)C(=O)NC2=O)c1 [SB-390770] | 0 | 0 | 4 | 15 | 8 | 0 | 20 | 10 | 6 | 18 | 11 | 48 | 8 | 7 | 10 | 35 | 72 | 0 | 0 | 0 |
| CN(C)c1cc(-c2ccc3c(N)n[nH]c3c2)nc(N)n1 [GSK2219329] | 11 | 0 | 0 | 0 | 0 | 4 | 0 | 14 | 2 | 7 | 0 | 3 | 5 | 0 | 0 | 13 | 0 | 0 | 12 | 0 |
| Cc1ccc(-c2ccc3c(ccc4sc5c(c43)NC[C@@H](C)N=C5N(C)C)n2)cn1 | 0 | 0 | 0 | 0 | 0 | 0 | 0 | 0 | 0 | 0 | 0 | 0 | 0 | 0 | 3 | 0 | 0 | 0 | 0 | 0 |
| Nc1nc(N)c2nc(-c3ccccc3)[nH]c2n1 [SKF-12778] | 0 | 0 | 9 | 9 | 18 | 0 | 15 | 1 | 8 | 10 | 18 | 7 | 15 | 22 | 17 | 21 | 19 | 0 | 19 | 0 |
| CCc1ccc(-c2ccc3c(c2)-c2nn(C)cc2S(=O)(=O)N3C)cc1 | 2 | 41 | 15 | 63 | 10 | 32 | 0 | 21 | 22 | 0 | 0 | 0 | 0 | 0 | 0 | 12 | 0 | 0 | 0 | 46 |
| Nc1n[nH]c2nnc(-c3ccccc3)c(-c3ccccc3)c12 [GW554060] | 0 | 1 | 4 | 29 | 4 | 0 | 10 | 8 | 0 | 13 | 0 | 1 | 24 | 0 | 0 | 24 | 0 | 0 | 0 | 0 |
| COc1ccc(Nc2nccc(N3CCC(NS(=O)(=O)c4ccc(NC(C)=O)cc4)C3)n2)cc1 (centres unmarked) [GSK1379729] | 0 | 0 | 0 | 18 | 6 | 0 | 0 | 5 | 0 | 4 | 14 | 0 | 10 | 18 | 2 | 18 | 2 | 9 | 6 | 0 |

| Structure (SMILES) | %Inh [1] [%] | %Inh [2] [%] | %Inh [3] [%] | %Inh [4] [%] | %Inh [5] [%] | %Inh [6] [%] | %Inh [7] [%] | %Inh [8] [%] | %Inh (S6K1) [%] | %Inh (SBK1) [%] | %Inh (SGK2) [%] | %Inh (SGK3) [%] | %Inh (SGK) [%] | %Inh (SIK2) [%] | %Inh (SIK) [%] | %Inh (SLK) [%] | %Inh (SNARK) [%] | %Inh (SNRK) [%] | %Inh (SRC) [%] | %Inh (SRMS) [%] |
| --- | --- | --- | --- | --- | --- | --- | --- | --- | --- | --- | --- | --- | --- | --- | --- | --- | --- | --- | --- | --- |
| O=C(NCc1cccs1)c1cc(C(=O)c2c(Cl)cccc2Cl)c[nH]1 [GW823670] | 16 | 13 | 2 | 0 | 0 | 18 | 0 | 0 | 7 | 0 | 0 | 0 | 0 | 4 | 4 | 9 | 0 | 0 | 0 | 15 |
| CCCC(=O)Nc1n[nH]c2ncc(-c3cccc4ccccc34)cc12 [SB-642057] | 26 | 24 | 14 | 0 | 0 | 0 | 0 | 15 | 16 | 7 | 0 | 26 | 0 | 0 | 0 | 14 | 0 | 0 | 0 | 4 |
| Nc1nc(-c2ccccc2F)c(-c2ccnc3ccccc23)s1 [GW560459] | 0 | 35 | 6 | 95.6 | 0 | 1 | 0 | 89 | 0 | 6 | 1 | 5 | 15 | 0 | 0 | 4 | 8 | 0 | 0 | 0 |
| Fc1cccc(CSc2nnc(-c3ccc4c(c3)CCO4)o2)c1 | 0 | 23 | 14 | 18 | 0 | 8 | 15 | 16 | 9 | 0 | 24 | 9 | 8 | 0 | 12 | 5 | 12 | 10 | 5 | 0 |
| COc1ccc(-n2cnc3c(N)ncnc32)cc1 [SKF-97236] | 0 | 0 | 11 | 22 | 9 | 0 | 9 | 36 | 9 | 13 | 6 | 11 | 0 | 14 | 0 | 11 | 24 | 0 | 0 | 0 |
| COc1cc2ncn(-c3cc(OCc4ccc(S(C)(=O)=O)cc4)c(C(N)=O)s3)c2cc1OC [GW869979] | 1 | 0 | 26 | 0 | 0 | 7 | 27 | 6 | 19 | 37 | 24 | 5 | 40 | 0 | 0 | 29 | 15 | 2 | 11 | 14 |
| Nc1ncnc2c1ncn2-c1ccc(Cl)cc1 [AH2635] | 9 | 4 | 0 | 0 | 0 | 0 | 0 | 46 | 0 | 0 | 0 | 0 | 0 | 0 | 3 | 20 | 0 | 0 | 0 | 0 |
| Nc1nccc2scc(-c3ccc4c(c3)CCN4C(=O)Cc3ccccc3)c12 [GSK2576924] | 9 | 20 | 0 | 0 | 8 | 7 | 0 | 11 | 2 | 2 | 0 | 16 | 0 | 4 | 0 | 14 | 16 | 3 | 2 | 10 |
| O=C(Nc1n[nH]c2nc(-c3ccccc3)c(Cl)cc12)C1CC1 [SB-734909] | 26 | 0 | 29 | 0 | 0 | 7 | 42 | 1 | 44 | 0 | 5 | 12 | 9 | 27 | 0 | 15 | 0 | 33 | 0 | 0 |
| CCC(=O)c1c(-c2ccccc2)c2cc(Cl)ccc2c(=O)n1Cc1ccc(C(=O)O)cc1 | 0 | 0 | 0 | 0 | 0 | 0 | 0 | 0 | 0 | 0 | 6 | 0 | 1 | 7 | 0 | 0 | 0 | 0 | 0 | 0 |
| Cl.NS(=O)(=O)c1cccc(Nc2cc(-c3ccc(F)cc3)n[nH]2)c1 [GW824645] | 0 | 0 | 35 | 0 | 0 | 0 | 15 | 0 | 0 | 0 | 100 | 0 | 22 | 3 | 0 | 0 | 0 | 0 | 1 | 31 |
| FC(F)(F)c1ccc(-c2ncn(CCCN3CCOCC3)c2-c2ccncc2)cc1 [SB-217780] | 11 | 6 | 0 | 28 | 32 | 19 | 1 | 44 | 0 | 13 | 25 | 0 | 5 | 0 | 0 | 0 | 0 | 18 | 0 | 0 |
| COc1ccc(-c2cc3c(C)nc(N)nc3n([C@H]3CC[C@H](OCCO)CC3)c2=O)cn1 | 0 | 9 | 0 | 0 | 16 | 12 | 0 | 23 | 0 | 0 | 0 | 17 | 0 | 5 | 18 | 0 | 0 | 0 | 8 | 1 |
| CC(C)(C)c1ccc(C(=O)Nc2cn3cc(-c4ccccc4)ccc3n2)cc1 | 0 | 0 | 3 | 0 | 24 | 100 | 0 | 0 | 0 | 0 | 0 | 0 | 0 | 66 | 0 | 9 | 0 | 0 | 0 | 0 |
| Cc1ccccc1COc1cc(-n2cnc3cc(Cl)ccc32)sc1C(N)=O [GW813349] | 16 | 0 | 2 | 49 | 5 | 0 | 0 | 42 | 8 | 0 | 6 | 1 | 0 | 0 | 4 | 73 | 4 | 3 | 0 | 0 |
